Our source for the aptamer displacement values is PubChem BioAssay AID504451 (NMMLSC, 2011).

Each structure is given as a SMILES string. Screen size: about 2,000 compounds; about 80 (4%) were called active. Only a sample is shown. Unmarked numbers belong to inactive results.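 The calls were made as follows: active = aptamer displacement above 40%, near three times the noise of non-fluorescent compounds, on plates passing quality checks; inactive = the rest.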

The target of the assay is Beta-adrenergic receptor kinase 1 (Homo sapiens) (UniProt P25098). Kind of assay: GRK2 aptamer-displacing inhibitors, retest, confirmation, biochemical, cherry pick 1, bead flow cytometry (AID 504451).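 Also: negative values mostly reflect intrinsic compound fluorescence rather than true enhancement.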 Particulars: bead-bound GRK2, FAM-aptamer displacement, at 10 µM, active compounds read high. A general note: A flow cytometer gives signals particle by particle.
Beta-adrenergic receptor kinase 1 (Homo sapiens), sequence (P25098 whole entry, looked up): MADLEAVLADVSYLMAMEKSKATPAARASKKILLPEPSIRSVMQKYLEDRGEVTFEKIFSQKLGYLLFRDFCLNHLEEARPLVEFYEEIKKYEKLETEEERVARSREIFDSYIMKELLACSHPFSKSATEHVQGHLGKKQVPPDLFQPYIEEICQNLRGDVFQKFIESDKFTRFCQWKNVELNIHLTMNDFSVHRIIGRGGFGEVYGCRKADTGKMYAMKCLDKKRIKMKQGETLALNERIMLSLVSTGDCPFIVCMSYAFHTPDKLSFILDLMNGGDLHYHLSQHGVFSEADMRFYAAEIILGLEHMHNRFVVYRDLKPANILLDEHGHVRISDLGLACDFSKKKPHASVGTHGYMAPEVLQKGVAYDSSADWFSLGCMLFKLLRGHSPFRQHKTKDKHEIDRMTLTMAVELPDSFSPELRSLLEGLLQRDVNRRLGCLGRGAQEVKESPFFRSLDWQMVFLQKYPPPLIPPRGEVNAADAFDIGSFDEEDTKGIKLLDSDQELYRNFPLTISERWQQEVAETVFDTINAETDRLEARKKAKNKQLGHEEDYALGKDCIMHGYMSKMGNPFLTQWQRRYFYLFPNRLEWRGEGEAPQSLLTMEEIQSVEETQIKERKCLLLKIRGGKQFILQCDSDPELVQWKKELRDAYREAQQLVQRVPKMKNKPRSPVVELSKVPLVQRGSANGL
On to `COc1ccc(NC(=O)CN(C)C(=O)c2cc(-c3ccc(C)o3)nc3ccccc23)cc1`, for which the aptamer displacement is 1.02%. `COCCn1c(C)cc(C(=O)CN2c3cccc4cccc(c34)S2(=O)=O)c1C`: the aptamer displacement is 5.59%.

On to `CCCc1nc2ccccc2c(=O)n1NC(=O)c1c(O)c2ccccc2[nH]c1=O`, for which the aptamer displacement is -0.69%. Consider `O=C(COc1ccccc1)NCCc1nc2ccccc2[nH]1`, for which the aptamer displacement is 22.4%. The figure for `CCOc1ccccc1C(=O)NCc1ccco1` is -1.88%; for `Cc1nn(Cc2ccc(F)cc2)c(C)c1NC(=O)c1noc2c1CCc1ccccc1-2` it is 12.1%; for `CC(C)Cn1c(CN(Cc2ccccc2)Cc2ccccc2)nc2c1c(=O)n(C)c(=O)n2C` it is 0.47%. As for `O=C1C2N=NN(CC(=O)N3N=C(c4cccc5ccccc45)CC3c3ccccc3)C2C(=O)N1c1ccccc1` (stereo not drawn), the aptamer displacement was 0.13%. Turning to `CCN1/C(=C/c2ccc3ccc(C)cc3[n+]2CC)Sc2ccccc21`, the aptamer displacement is 65.9% (active). `Cc1cccc(NC(=O)C2CCCN(C(=O)NCc3ccccc3)C2)c1C` (stereo not drawn): the aptamer displacement was -2.02%. The figure for `COCCCNC(=O)CNC(=O)c1nn(-c2ccc(OC)cc2)c(=O)c2ccccc12` is -4.54%; for `CCCCn1nc(C(=O)OCC(=O)Nc2sccc2C(N)=O)c2ccccc2c1=O` it is -3.95%. As to `O=S(=O)(Nc1ccc(-c2ccc(N3CCOCC3)nn2)cc1)c1cc(Cl)ccc1Cl`, the aptamer displacement was 1.37%. Regarding `CSc1nc2ccccc2c(=O)n1Cc1ccc(F)cc1`, the aptamer displacement was 1.65%.

`O=C(NNc1ncnc2c1cnn2-c1ccccc1)c1ccco1`: the aptamer displacement was -5.21%.

On to `O=C(NCc1ccccc1)c1cccc(NC(=O)C2CCCCC2)c1`, for which the aptamer displacement is 0.14%. Turning to `O=C(NCc1ccccc1Cl)c1ccc2c(=O)n(CC3CCCO3)c(=S)[nH]c2c1` (stereo not drawn), the aptamer displacement is -1.07%. Turning to `CSc1ccc(/C=C2\NC(=O)NC2=O)cc1`, the aptamer displacement is -11.5%. For `CCOC(=O)c1sc2nc(CSc3ccccc3)[nH]c(=O)c2c1C`, the aptamer displacement was -0.46%. Consider `Cc1ccc(C(CNC(=O)Nc2cccc(C)c2)N2CCN(C)CC2)cc1` (stereo not drawn), for which the aptamer displacement is -1.91%. The result for `Cc1nc(C(=O)NCc2ccccc2)sc1C1(C)CC(c2cccnc2)=NO1` (stereo not drawn) reads -1.29%; that for `O=C(c1cnn(-c2ccc(Cl)cc2)c1)c1ccccc1O`, 0.64%; that for `COc1ccc(C(=O)NCCNc2ccc([N+](=O)[O-])cn2)cc1`, -0.48%. Turning to `C/C(=N\OCC(=O)O)c1ccc(Cl)cc1`, the aptamer displacement is -4.26%. For the molecule `CCOCCCNC(=O)C(NC(=O)CNC(=O)c1ccccc1)c1ccc(OC)cc1` (stereo not drawn), the aptamer displacement is -2.56%. For `O=C(c1ccc(Cl)cc1)c1ccc(OCC(O)CN2CCCCC2)cc1` (stereo not drawn), the aptamer displacement was -0.78%. `CCN1/C(=C\c2ccc3ccccc3[n+]2CC)Sc2cc(C)ccc21`: the aptamer displacement is 75.6% (active). On to `COc1ccc(Cl)cc1NC(=O)CCS(=O)(=O)c1cc2c(cc1C)NC(=O)CO2`, for which the aptamer displacement is 1.91%.

Regarding `Cc1cc(C(=O)NC2CCN(Cc3ccccc3)CC2)n[nH]1`, the aptamer displacement is -6.63%. The result for `COc1cccc(CN(C)CC(=O)Nc2sc3c(c2C#N)CCC3)c1` reads -0.98%.

For the molecule `CN(Cc1ccccc1)C(=O)c1cccc(C(=O)N(C)Cc2ccccc2)c1`, the aptamer displacement is -0.51%.

For `COc1ccc(Nc2nc(-c3cccnc3)nc3ccccc23)cn1`, the aptamer displacement is 4.02%. For `Cc1ccc(-c2nn(-c3ccccc3)cc2/C=C2\SC(=S)N(CCCCCC(=O)O)C2=O)o1`, the aptamer displacement is -4.86%.

For the molecule `CNS(=O)(=O)c1cccc(C(=O)NCC2CCCCC2)c1`, the aptamer displacement is 3.13%. As for `COc1ccccc1NC(=O)CSc1nc2sc3c(c2c(=O)n1-c1ccccc1)CCN(C)C3`, the aptamer displacement was 1.27%. As to `Cc1ccc(S(=O)(=O)CCC(=O)Nc2nnc(CC(C)C)s2)cc1`, the aptamer displacement is 2.47%. Regarding `Cc1cc(/C=C2\SC(=O)N(C)C2=O)c(C)n1-c1cccc(C(=O)O)c1`, the aptamer displacement is 10.9%.

`CC(=O)N1CC[n+]2c(-c3ccc([N+](=O)[O-])cc3)csc21`: the aptamer displacement is -2.74%. The figure for `CCOC(=O)C1CCCN(Cc2nc(N)nc(Nc3ccc(C)cc3)n2)C1` (stereo not drawn) is 0.86%; for `O=C(COC(=O)c1ccc(F)cc1F)Nc1ncccn1` it is 39.1%; for `O=C(c1cc2cc(F)ccc2[nH]1)N1CCN(c2ccc(F)cc2)CC1` it is -3.05%.

For the molecule `COC(=O)N/N=C/c1ccc(/C=N/NC(=O)OC)cc1`, the aptamer displacement is -0.84%.

Consider `CC(=O)c1ccc(OCC(O)CN2CCN(S(=O)(=O)c3cccc(Br)c3)CC2)cc1` (stereo not drawn), for which the aptamer displacement is -3.98%.

On to `O=C(O)c1ccc2c(c1)C(=O)N(c1ccc(/C=C/C(=O)c3ccccc3)cc1)C2=O`, for which the aptamer displacement is 0.79%. On to `O=C(CCNC(=O)c1ccccc1)NN=Cc1ccc(Br)o1`, for which the aptamer displacement is 8.12%. Turning to `CN/C(=C\[N+](=O)[O-])NCCSCc1csc(CN(C)C)n1`, the aptamer displacement was 1.33%. Consider `Cc1nc(Nc2ccccc2F)c2nnn(Cc3ccccc3Cl)c2n1`, for which the aptamer displacement was 0.75%.

Take `O=C(Nc1ccc(-c2nnc(-c3ccccc3)o2)cc1)c1ccc(Br)o1`: the aptamer displacement is 0.23%. Turning to `C/C(=N\Nc1nc2ccccc2[nH]1)c1cccs1`, the aptamer displacement is -0.6%.

For `O=C(Oc1ccc(Br)cc1)c1cccnc1`, the aptamer displacement was -1.31%.

As to `NC(=O)C1CCN(C(=O)c2ccc3c(=O)n(Cc4cccc(Br)c4)c(=S)[nH]c3c2)CC1`, the aptamer displacement was 2.04%. Take `Cc1ccccc1-c1nnn(CC(=O)c2ccc(S(=O)(=O)N3CCCC3)cc2)n1`: the aptamer displacement was -1.24%.

As to `O=C(NCC12CC3CC(C1)CC(CNC(=O)N1CCCC1)(C3)C2)N1CCCC1`, the aptamer displacement was -0.31%. On to `CN(CC(=O)Nc1ccc(N2CCOCC2)cc1)CC(=O)Nc1ccccc1[N+](=O)[O-]`, for which the aptamer displacement was -1.83%. The result for `COC(=O)c1ccc(C)c(NC(=O)C2CC(=O)N(C3CCCC(C)C3C)C2)c1` (stereo not drawn) reads -1.41%. In the case of `Cc1csc(=O)n1CC(=O)OCC(=O)N(CC(C)C)c1c(N)n(Cc2ccccc2)c(=O)[nH]c1=O`, the aptamer displacement is -4.19%. The result for `COc1cc(C(=O)NCc2ccc3c(c2)cc(C)n3C)cc(OC)c1OC` reads 0.16%; that for `CC(C)CN(C(=O)c1cccc(S(=O)(=O)N2CCCCC2)c1)C1CCS(=O)(=O)C1` (stereo not drawn), 0.16%; that for `CCN1C(=O)[C@H]2[C@@H](c3ccc(-c4ccc(OC)cc4)cc3)N[C@@](Cc3ccccc3)(C(=O)OC)[C@H]2C1=O`, -7.18%.

For the molecule `O=C(CCS(=O)(=O)c1ccc(Br)cc1)NCCc1ccc(Cl)cc1`, the aptamer displacement was 28%. As to `O=C(NC(=O)c1cc(OCC(F)(F)F)ccc1OCC(F)(F)F)Nc1ccccc1`, the aptamer displacement is 2.33%. With `COc1ccc(N2CCN(C(CNS(=O)(=O)c3ccc(C)cc3)c3ccccc3)CC2)cc1` (stereo not drawn), the aptamer displacement is -2.82%. As for `COc1ccc(-n2nc(C(=O)NCC(=O)N3CCCCCC3)c3ccccc3c2=O)cc1Cl`, the aptamer displacement was -1.64%.

`CCOC(=O)C(C)n1cnc2scc(-c3ccc(C)c(C)c3)c2c1=O` (stereo not drawn): the aptamer displacement is 0.17%.

With `OC(CN=c1sc2ccccc2n1CC(O)COc1ccccc1)COc1ccccc1` (stereo not drawn), the aptamer displacement was 1.11%. The result for `CCC(=C/c1sc2ccc3ccccc3c2[n+]1C)/C=C1\Sc2ccc3ccccc3c2N1C` reads 101% (active); that for `C=C(C)C(=O)Nc1cccc(C2=NOC3(C2)C[C@H](C(N)=O)N(C(=O)C(c2ccccc2)c2ccccc2)C3)c1` (stereo partly drawn), 80.5% (active); that for `Cc1cc2cc(CNC(=O)c3cccs3)ccc2[nH]1`, 11.7%. Turning to `Cc1ccccc1CN1CCN(CC(=O)NCc2ccccn2)C1=O`, the aptamer displacement was 0.03%. Turning to `O=c1[nH]c(SCc2ccccc2)nnc1-c1ccccc1`, the aptamer displacement was -4.45%. For `Nc1ccc2nc3c(=O)[nH]c(=S)[nH]c3nc2c1`, the aptamer displacement was 33%. `Cn1c(=O)c2c(nc(N3CCOCC3)n2CCNC2=NCCC2)n(C)c1=O`: the aptamer displacement is 5.84%. `O=C(Nc1nnc(-c2ccccc2)o1)c1cccc(S(=O)(=O)N2CCOCC2)c1`: the aptamer displacement was -3.8%. The result for `Cc1ccc(N2C(=O)C3N=NN(CC(=O)N4N=C(c5cccc6ccccc56)CC4c4ccccc4)C3C2=O)cc1` (stereo not drawn) reads -6.3%; that for `Cn1c(=O)[nH]c(=O)c2c1nc(N1CCN(C(c3ccccc3)c3ccccc3)CC1)n2CCO`, -8.5%; that for `COc1ccc(Nc2cc(Sc3ccc(OC)cc3)ncn2)cc1`, -1.93%. In the case of `COc1cc(C(=O)OCC(=O)N(CC(C)C)C2CCS(=O)(=O)C2)ccc1OCC(C)C` (stereo not drawn), the aptamer displacement was -1.87%. On to `CC(NC(=O)C1CCCN(S(=O)(=O)c2ccc(-n3cnnn3)cc2)C1)c1ccc(F)cc1` (stereo not drawn), for which the aptamer displacement is 1.56%.
